Compounds with a hit are over-represented: about 5.3% of the library has one in this group of screens.
Vaccinia mCherry – vaccinia inhibition (mCherry reporter). Potency, µM (top dose mostly 36.5 µM), for the others: top-dose activity change, negative = inhibition, hits mostly inhibitors. Vaccinia virus mCherry reporter infection, fluorescence. 310,000 compounds, 0.63% hits; calls by dose curve; tested in A549 cells; also: nearly all actives have a fitted effect of over 35% in size
FMDV inh – foot and mouth disease virus antiviral activity | FMDV antiviral cell-based qHTS | Potency, µM (top dose mostly 57.9 µM), for the others: top-dose activity change, negative = inhibition, actives largely listed as inhibitors | 410,000 compounds, 1.2% hits | AID 1159524; calls by dose curve; tested in HEK293T cells; also: read-out not given here; nearly all actives have a fitted effect of over 45% in size
HCV inhibitor – inhibitors of hepatitis C virus infection; 340,000 compounds, 3.4% hits; AID 651820; Huh7.5.1 HCVcc-Cre infection, luciferase reporter, 44 h; Potency, µM (series often up to 41.8 µM), for the others: at the highest dose activity change, negative = inhibition, actives largely listed as inhibitors; active = well fitted inhibition curve with a large enough effect; inconclusive = small, poorly fitted or top-dose-only effect, or another doubt; inactive = no such curve, though single readings can be large or run the other way
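Cells (1,000/well) were plated 4 h before compound, then infected with HCVcc-Cre virus (~0.5 moi). After 44 h further culture, infection was read as luciferase luminescence following a 15 min substrate incubation at room temperature.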
Marburg entry inh – Marburg virus entry inhibition; Marburg virus pseudotyped entry inhibition, cell reporter; Potency, µM (top dose mostly 37.8 µM), without a hit: at the top dose activity change, negative = inhibition, usual class: inhibitors; 300,000 compounds, 1.8% hits; calls by dose curve; tested in HEK293 cells
Vaccinia Venus – vaccinia inhibition (Venus reporter); Vaccinia virus Venus reporter expression, fluorescence; 330,000 compounds, 0.46% hits; Potency, µM (doses to about 36.5 µM), for the others: top-dose activity change, negative = inhibition, most hits filed as inhibitors; AID 720580; calls by dose curve; tested in A549 cells; also: nearly all actives have a fitted effect of over 30% in size
LASV entry inh – blocks Lassa virus binding to or entry into cells; 300,000 compounds, 1.2% hits; Potency, µM (series often up to 37.9 µM), for the others: top-dose activity change, negative = inhibition, usual class: inhibitors; Lassa virus pseudotype entry inhibition, cell reporter; calls by dose curve; tested in HEK293 cells; also: nearly all actives have a fitted effect of over 50% in size
* hit, by the source's call; i = inactive; ? = inconclusive; . = no result given; [ ] = another dose, or the depositor's remark. % is scaled to controls: 0 for no effect and ±100 for the full control effect; potency is read from the fitted curve at half-maximal effect.

SMILES	Vaccinia mCherry	FMDV inh	HCV inhibitor	Marburg entry inh	Vaccinia Venus	LASV entry inh
CCCCN(CCCC)S(=O)(=O)c1ccc2oc(C(=O)NCc3ccccc3)c(C)c2c1	i	-27%	.	.	-18%	-11%[46.1 µM]
COc1ccc(C2C(C#N)=C(N)OC3=C2C(=O)CC(C)(C)C3)cc1OC (centres undefined)	-6%	-7%	-2%	3%	-2%	?
O=C(O)/C=C/c1cnn(-c2ccccc2)c1	-3%	-67%	13%	?	0%	2.8µM*
Cc1ccc(NC(=O)c2ccncc2)cc1S(=O)(=O)N(C)C	-6%	-3%	0%	-16%	0%	-24%
COc1cc(=O)n2c(c1C(=O)N(C)Cc1nccs1)CCN(Cc1cc(C)cc(C)c1)CC2	-19%	-16%	.	.	-8%	.
Cc1ccc(CNC(=O)c2ccc(N3CCCC3)c(NC(=O)Nc3ccc(F)c(Cl)c3)c2)cc1	-4%	5%	.	.	-8%	2%[46.1 µM]
CCN(CC)CCCn1c2c(c(SCC(=O)Nc3ccc(OC(F)(F)F)cc3)nc1=O)CCC2	-19%	-22%	10µM*	?	?	?
Cc1ccc(C=C2C(Cl)=C(Cl)C(Cl)=C2Cl)cc1	4%	18µM*	-3%	17%[46.1 µM]	10%	13%
CCCOc1ccc(C2CC(=O)Nc3c2c(C)nn3-c2nncc(-c3cccc(OC)c3)n2)cc1OC (centres undefined)	10%	?	.	24%[46.1 µM]	-14%	?
[O-]/C(=C(\C(=S)Nc1ccc(Cl)cc1)[n+]1ccccc1)c1ccc(OC(F)F)cc1	.	-16%	11µM*	.	.	.
Cc1cc(OCCN2CCC(Cc3ccccc3)CC2)ccc1[N+](=O)[O-]	-16%	-16%	-6%	?	?	4%[46.1 µM]
Cc1ccc(NC(=O)c2ccc3c(c2)C(=O)N(c2ccccc2C)C3=O)nc1	-12%	-20%	3%	?	-17%	2%
CC(=O)c1c(C)nc2ccccc2c1N	.	-17%	14%	6%	-14%	?
C=C1C(=O)[C@]23C[C@H]1CC[C@H]2[C@]1(C)[C@@H](O)CC[C@@](C)(C(=O)O)[C@H]1C[C@@H]3O	?	40µM*	.	.	-29%	.
CC(=O)Nc1ccc(NC2=C/C(=N/S(=O)(=O)c3cccs3)c3ccccc3C2=O)cc1	?	?	?	5µM*	11µM*	?
CC1=C(C(=O)Nc2cccnc2)C(c2cccc(F)c2)n2nc(SCc3ccccc3)nc2N1 (centres undefined)	-5%	-17%	.	7%[46.1 µM]	-7%	24%[46.1 µM]
O=C(O)c1ccc(Nc2cc(Cl)c3nonc3c2[N+](=O)[O-])cc1	-2%	40µM*	-4%	29%[46.1 µM]	-3%	12%
COc1cc2c(cc1OC)C(c1cc3cc(OC)c(OC)cc3[nH]c1=O)N(C(=O)C1CC1)CC2 (centres undefined)	.	-4%	7%	13µM*	.	26µM*
N#C/C(=C\c1ccc(-c2ccc(C(=O)O)cc2)o1)c1nc2ccccc2[nH]1	-6%	0%	5%	10µM*	13%	?
CCN(CC)c1ccc(-c2nn3c(-c4n[nH]c5c4CCC5)nnc3s2)cc1	.	-27%	7.9µM*	?	?	?
CC1(c2ccc3ccccc3c2)NC(=O)N(CC(=O)Nc2cccc(S(=O)(=O)N3CCOCC3)c2)C1=O (centres undefined)	-19%	35µM*	6%	?	-4%	0%
COc1cc(C)ccc1OCCSc1nc2ccc(NC(=O)c3cccs3)cc2s1	i	-20%	.	?	-14%	-2%[46.1 µM]
COc1ccc(C/C(N)=N/OC(=O)c2ccc(Cl)cc2)cc1	i	7%	-1%	-19%[46.1 µM]	-4%	?
Cc1ccc(N/C(N)=N/c2nc(C)cc(C)n2)cc1	-2%	0%	10%	-35%	-21%	12%
O=C1C(=O)c2ccccc2C(O)=C1CC=C(Cl)Cl	?	?	-1%	?	20%	3.2µM*
SMILES	Vaccinia mCherry	FMDV inh	HCV inhibitor	Marburg entry inh	Vaccinia Venus	LASV entry inh
COC(=O)c1c(C)[nH]c(C(=O)COc2ccc3ccc(=O)oc3c2)c1C	.	-43%	?	.	.	.
COC(=O)c1ccc(COc2ccccc2/C=C(\C#N)C(=O)Nc2c(C)cccc2C)cc1	-10%	11µM*	?	11µM*	-27%	?
c1ccc(-c2[nH]ncc2-c2ccnc(-c3ccc(OCCN4CCOCC4)cc3)c2)nc1	.	.	.	.	.	6%
C[C@]12CC[C@@H]3c4ccc(O)cc4[C@@H](O)C[C@H]3[C@@H]1CC[C@@H]2O	.	.	-5%[8.37 µM]	-4%	.	-19%
CSc1nc(C2CC2)cc(-c2cccs2)c1C#N	-18%	.	11µM*	10%	-28%	3%
COc1ccc(N2CCN(S(=O)(=O)c3ccc(OC)c(C(=O)N4CCCCC4)c3)CC2)cc1	2%	-27%	13µM*	?	-6%	.
CN(c1ccccc1)S(=O)(=O)c1cccc(NC(=O)COc2ccccc2)c1	.	-8%	10µM*	.	.	.
O=C(NCC1=C(Cl)CCCC1)C1CNCCC1C(F)(F)F (centres undefined)	.	.	.	-19%	.	.
C=C1C=C(C(F)F)n2ncc(C(=O)NCc3ccc(OC)c(OC)c3)c2N1	-13%	.	.	.	?	.
COC(=O)C1=C(C(=O)OC)[C@@H]2N(Cc3ccccc3)c3ccccc3[C@@]23C[C@@H](C(=O)OC)N(C(=O)NCCBr)C3=N1	.	.	.	8%[14.2 µM]	.	.
COc1ccc(N(CC(=O)Nc2ccccc2OC)S(=O)(=O)c2ccc(NC(C)=O)cc2)cc1	-26%	0%	?	?	?	3.2µM*
COc1ccc(Oc2c(Cl)cnn(-c3ccc(C)cc3)c2=O)cc1	.	0%	?	10µM*	-3%	?
Cc1ccc(NC(=O)CSc2nc(C3CCCC3)nc3c2c(=O)n(C)c(=O)n3C)c(C)c1	15%	-12%	.	.	-8%	1%[46.1 µM]
COc1cc(OC)c(OC)cc1CN(C)C(c1ccccc1)c1nnnn1-c1ccccc1C (centres undefined)	.	0%	13µM*	?	-32%	?
COc1cc(C(=O)N2CCN(c3ccccn3)CC2)cc(OC)c1OC	?	3%	-7%	14%[46.1 µM]	-14%	-12%[46.1 µM]
Cc1cc(-c2ccc(C(C)C)c(S(=O)(=O)N3CCOc4ccccc43)c2)on1	-15%	?	?	3.2µM*	-4%	?
CCc1nn2c(=O)cc(COC(=O)c3cccs3)nc2s1	-5%[7.34 µM]	42%	.	.	-1%[7.34 µM]	?
OC(CCN1CCC2CCC(C2)C1)c1ccc(Br)cc1 (centres undefined)	-8%	?	32µM*	-5%	-9%	?
O=P1(Oc2ccccc2)OCCCS1 (centres undefined)	.	35µM*	9%	.	.	.
COc1ccc([C@]2(C(C)C)ON(c3ccccc3C(F)(F)F)C2=O)cc1	?	-25%	?	.	?	.
COc1cc(=O)n2c(c1C(=O)NC(C)c1ccco1)CCN(C(=O)c1cccc(C)c1C)CC2 (centres undefined)	-12%	27%	.	.	-8%	.
C=C(CO[C@@H]1C=C[C@@H](c2ccccc2)O[C@@H]1CO)c1ccccc1	.	.	.	-2%[14.2 µM]	.	.
COc1cc(S(=O)(=O)N2CCOCC2)ccc1NC(=O)COC(=O)c1cc(OC)c(OC)c(OC)c1	i	2%	-27%	-25%	-10%	-13%
Cn1nc(C(=O)NCCN2Cc3ccccc3OC(c3ccsc3)C2)c2ccccc2c1=O (centres undefined)	-8%	-5%	.	.	-3%	.
